GLS inhibitor = qHTS for Inhibitors of Glutaminase (GLS) | Glutaminase kidney isoform, mitochondrial (Homo sapiens), O94925 | GLS enzymatic activity, qHTS titration | Potency, µM (series often up to 45.5 µM), for the others: at the highest dose activity change, negative = inhibition, hits mostly inhibitors | 410,000 compounds, 0.21% hits | AID 624170, 2012; note: % is set by controls: 0 for no effect and ±100 for the full control effect
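Glutamate formation by hKGA was monitored fluorometrically using coupled glutamate oxidase, HRP and Amplex Red. Substrate was added as 1 mM L-glutamine solution; incubation was 30 min at RT after an initial read.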
G9a block = qHTS Assay for Inhibitors of Histone Lysine Methyltransferase G9a. 350,000 compounds, 8.8% hits. G9a H3K9 monomethylation, AlphaScreen, 2 h. Potency, µM (highest dose often 102 µM), for inactives: at the highest dose activity, negative = inhibition, hits mostly inhibitors. Histone-lysine N-methyltransferase EHMT2 (Homo sapiens), Q96KQ7; note: % is set by controls: 0 for no effect and ±100 for the full control effect; nearly all actives have a fitted effect of over 75% in size
Target sequence (Q96KQ7 913-1193 limits assumed): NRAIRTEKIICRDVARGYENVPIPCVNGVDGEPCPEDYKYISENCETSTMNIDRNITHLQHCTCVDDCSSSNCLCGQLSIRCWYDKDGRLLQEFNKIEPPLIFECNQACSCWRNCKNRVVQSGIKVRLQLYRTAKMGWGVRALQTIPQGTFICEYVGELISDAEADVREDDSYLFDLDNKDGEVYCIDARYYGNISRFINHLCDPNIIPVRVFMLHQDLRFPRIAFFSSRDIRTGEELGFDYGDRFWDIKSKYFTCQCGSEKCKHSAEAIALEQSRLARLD
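Step 1: enzyme (final 20 nM) with compound, 15 min RT. Step 2: substrate peptide 500 nM and SAM 20 uM, 2 h RT. Step 3: anti-H3K9me1 antibody and AlphaScreen beads, 10 min, then plate read.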
L3MBTL1 inh = qHTS Assay for the Inhibitors of L3MBTL1; Lethal(3)malignant brain tumor-like protein 1 (Homo sapiens), Q9Y468; AlphaScreen L3MBTL1–H3K9me1 peptide binding; Potency, µM (titrated, usually from 57.1 µM), for the others: top-dose activity, negative = inhibition, most hits filed as inhibitors; 230,000 compounds, 0.66% hits; AID 485360, 2010; note: % is set by controls: 0 for no effect and ±100 for the full control effect; nearly all actives have a fitted effect of over 60% in size
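L3MBTL1 50 nM + b-AHA-H3(1-15)K9me1 75 nM, 30 min RT; compound added, 30 min RT; streptavidin donor/Ni-chelate acceptor beads 10 ug/mL each final, 30 min RT dark; AlphaScreen read.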
HP1b binding inh = HTS for Inhibitors of HP1-beta Chromodomain Interactions with Methylated Histone Tails; 390,000 compounds, 0.56% hits; Potency, µM (top dose mostly 114 µM), for the others: top-dose activity change, negative = inhibition, actives largely listed as inhibitors; Chromobox protein homolog 1 (Homo sapiens), P83916; AlphaScreen HP1-beta / biotin-H3K9me3 peptide binding; AID 540317, 2011; note: nearly all actives have a fitted effect of over 70% in size
Target sequence (P83916 whole entry, looked up): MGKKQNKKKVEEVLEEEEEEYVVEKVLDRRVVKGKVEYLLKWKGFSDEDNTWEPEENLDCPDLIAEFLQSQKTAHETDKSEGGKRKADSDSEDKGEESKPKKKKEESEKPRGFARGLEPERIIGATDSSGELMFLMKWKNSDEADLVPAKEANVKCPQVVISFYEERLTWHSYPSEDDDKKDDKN
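Compound inhibition of the preformed complex between 50 nM HP1-beta and 50 nM biotinylated H3K9me3 peptide was read by AlphaScreen. Buffer was PBS pH 7.4 with 0.01% Tween-20. Incubations ran 30 min at room temperature, with 10 ug/mL donor/acceptor beads.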
JMJD2A Tudor inh = qHTS Assay for Inhibitors of JMJD2A-Tudor Domain | Lysine-specific demethylase 4A (Homo sapiens), O75164 | AlphaScreen JMJD2A-Tudor / H3K4me3 peptide binding | Potency, µM (titrated, usually from 114 µM), inactives show top-dose activity change, negative = inhibition, most hits filed as inhibitors | 390,000 compounds, 4.4% hits; note: % is set by controls: 0 for no effect and ±100 for the full control effect; nearly all actives have a fitted effect of over 50% in size
BAZ2B inh = qHTS Assay for Inhibitors of BAZ2B; Bromodomain adjacent to zinc finger domain protein 2B (Homo sapiens), Q9UIF8; AlphaScreen BAZ2B-H3K14Ac peptide displacement; Potency, µM (series often up to 114 µM), without a hit: at the top dose activity change, negative = inhibition, actives largely listed as inhibitors; 360,000 compounds, 4.4% hits; AID 504333, 2011; note: % is set by controls: 0 for no effect and ±100 for the full control effect; nearly all actives have a fitted effect of over 60% in size
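Complex of BAZ2B and biotin-H3K14Ac (50 nM apiece) forms over 30 min at RT, then faces library compounds up to 110 uM for another 30 min; AlphaScreen beads added, 20 min dark incubation, luminescence read.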
An asterisk follows results filed as active; [ ] = another dose, or the depositor's remark. Rows were chosen to be rich in hits. Some 10% of all compounds tested hit in one or more screens of this group. Calls come from the whole dose curve; as a rule, active = well fitted curve in the direction sought with a large enough effect; inconclusive = small, poorly fitted or top-dose-only effect, or another doubt; inactive = no such curve, though single readings can be large; an effect the other way counts as inactive or inconclusive. Potency is the fitted concentration of half-maximal effect.

Screening O=C(COCc1cc(-c2ccco2)on1)Nc1cccc(O)c1 returned GLS inhibitor 6%, G9a block -40%[59 µM], HP1b binding inh -26%, JMJD2A Tudor inh -28% and BAZ2B inh -10%.
Screening CCN(CC)c1ccc(/C=N/N2CCN(Cc3cccc4ccccc34)CC2)c(O)c1 returned GLS inhibitor 28%, G9a block 3%[2.33 µM], L3MBTL1 inh -8%, HP1b binding inh inconclusive, JMJD2A Tudor inh 7.1µM* and BAZ2B inh inconclusive.
CN(C)/N=C/C=C1\CC/C(=C\c2ccc(Br)cc2)C1=O was read as GLS inhibitor -1%, G9a block 50µM*, HP1b binding inh -8%, JMJD2A Tudor inh -30% and BAZ2B inh inconclusive.
CC(C)(C)C1CCc2nc(NC(=O)COc3ccc(F)cc3)sc2C1 (stereo unspecified) was read as GLS inhibitor -11%, G9a block 12%[59 µM], HP1b binding inh 29%, JMJD2A Tudor inh -16% and BAZ2B inh -24%.
Screening O=C1NC(c2ccc(Cl)cc2)=COc2ccccc21 returned GLS inhibitor -12%, G9a block 22%, L3MBTL1 inh -9%, HP1b binding inh 19%, JMJD2A Tudor inh -1% and BAZ2B inh 1%.
For CCc1cc(C(=O)Nc2c(C)nn(Cc3ccc(C)cc3)c2C)no1 the results were GLS inhibitor -1%, G9a block 4%[59 µM], HP1b binding inh 4%, JMJD2A Tudor inh -13% and BAZ2B inh -1%.
`C(=N\N1CCN(Cc2cccc3ccccc23)CC1)/c1cccs1` gave GLS inhibitor -11%, G9a block 50µM*, L3MBTL1 inh -4%, HP1b binding inh inconclusive, JMJD2A Tudor inh 40µM* and BAZ2B inh 13µM*.
Screening COc1ccc(CCNC(=O)Cc2c(C)c3ccc(O)c(C)c3oc2=O)cc1OC returned GLS inhibitor 24%, G9a block -4%[59 µM], HP1b binding inh 22%, JMJD2A Tudor inh -16% and BAZ2B inh -3%.
C[N+]12CCCCC1[C@@H](CO)CCC2 (stereo partly specified) was read as GLS inhibitor -3%, G9a block 50µM*, HP1b binding inh 14%, JMJD2A Tudor inh -12% and BAZ2B inh -33%.
`COc1cc(OC)c(NC(=O)c2ccc3c(c2)N(Cc2ccc(C)cc2)CCS3)cc1Cl` gave GLS inhibitor 0%, G9a block 1%[59 µM], HP1b binding inh 51%, JMJD2A Tudor inh -6% and BAZ2B inh -12%.
Screening O=C1CC(NCC2CCCO2)C(=O)N1c1ccc(Cl)cc1 (stereo unspecified) returned GLS inhibitor -4%, G9a block 45µM*, L3MBTL1 inh -2%, HP1b binding inh 24%, JMJD2A Tudor inh -14% and BAZ2B inh -14%.
`CC1(C)Cc2[nH]c(=S)c(C#N)cc2CO1` gave GLS inhibitor -2%, G9a block 0.71µM*, L3MBTL1 inh 5%, HP1b binding inh -19%, JMJD2A Tudor inh 6.3µM* and BAZ2B inh 25µM*.
For CC(=O)N1CCC(N(Cc2ccc(C)o2)C(=O)Nc2cccc(C(F)(F)F)c2)CC1 the results were GLS inhibitor 0%, G9a block inconclusive, HP1b binding inh 26%, JMJD2A Tudor inh -8% and BAZ2B inh -19%.

Screens from PubChem.
